Laboratory results reported in PubChem BioAssay (NCATS).
Results filed as inconclusive are left out. Values without a mark were called inactive. Active and inactive are the calls of the source. The call rests on the fitted dose curve; in most records, active means well fitted inhibition curve with a large enough effect; inconclusive means small, poorly fitted or top-dose-only effect; inactive means flat fitted curve, though single readings scatter.

System: TAB109
Assay: qHTS profiling for inhibitors of Plasmodium falciparum proliferation (AID 504749); further: nearly all actives have a fitted effect of over 60% in size;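 on activity, negative = inhibition: 0% = DMSO vehicle and full inhibition = artemisinin control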
Settings: P. falciparum in erythrocytes, SYBR Green DNA, 72 h; series mostly up to 28.7 µM; activity, negative = inhibition: at the top concentration
Procedure, shortened: (§1)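 In a 72 h erythrocytic culture (37 C, humidified, 5% CO2) at 2.5% hematocrit and 0.3% starting parasitemia, compounds were tested; SYBR Green I in detergent lysis buffer stained parasite DNA overnight.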
Potency means the concentration at half of the fitted maximal effect.

SMILES | activity, negative = inhibition | Potency
C#C[C@]1(O)CC[C@H]2[C@@H]3CCc4cc(O)ccc4[C@H]3CC[C@@]21C | 5.4% | –
O=C(O)COc1ccc(C(=O)c2cccs2)c(Cl)c1Cl | – | inactive
C=C(Nc1ccc(OCC)cc1)Nc1ccc(OCC)cc1 | – | inactive
CCCCC[C@H](O)/C=C/[C@@H]1[C@@H](C/C=C\CCCC(=O)O)[C@@H](O)C[C@H]1O | 0.612% | –
CCCCCC[C@@H](O)C/C=C\CCCCCCCC(=O)O | 7.31% | –
C=CC(N)CCC(=O)O (stereo not drawn) | 10.8% | –
Cc1ccccc1CNc1ncnc2c1ncn2C1OC(CO)C(O)C1O (stereo not drawn) | -1.15% | –
CC(=O)[C@]1(O)Cc2c(O)c3c(c(O)c2[C@@H](O[C@H]2C[C@H](N)[C@H](O)[C@H](C)O2)C1)C(=O)c1c(O)cccc1C3=O | – | 7.08 µM (active)
Cc1[nH]cnc1CN1CCc2c(c3ccccc3n2C)C1=O | -0.23% | –
CCCCCCOc1ccccc1C(N)=O | 6.71% | –
Oc1c(Br)cc(Br)c2cccnc12 | -0.623% | –
O=C(O)/C=C/C(O)c1ccc(Cl)cc1 (stereo not drawn) | -8.16% | –
O=C1CN(/N=C/c2ccc(-c3ccc([N+](=O)[O-])cc3)o2)C(=O)N1 | 0.192% | –
C=CCN1C(=O)C(CC(C)C)NC1=S (stereo not drawn) | -0.139% | –
N=c1ccn2c(n1)O[C@H]1[C@H](O)[C@@H](CO)O[C@H]12 | 11.3% | –
CC1(C)C[C@@H]1C(=O)N/C(=C\CCCCSC[C@H](N)C(=O)O)C(=O)O | 4.02% | –
O=C(O)c1cc(O)c(O)c(O)c1 | -28.4% | –
O=C(O)[C@H](O)[C@@H](O)[C@H](O)[C@H](O)CO | -0.62% | –
COC(=O)C1=C(C)NC(C)=C(C(=O)OCC(C)C)C1c1ccccc1[N+](=O)[O-] (stereo not drawn) | – | 8.91 µM (active)

System: TAB113
Assay: as above
Settings: P. falciparum in erythrocytes, SYBR Green DNA, 72 h; series mostly up to 28.7 µM; activity, negative = inhibition: at the top concentration
Procedure, shortened: as §1

SMILES | activity, negative = inhibition | Potency
C#C[C@]1(O)CC[C@H]2[C@@H]3CCc4cc(O)ccc4[C@H]3CC[C@@]21C | -11.7% | –
O=C(O)COc1ccc(C(=O)c2cccs2)c(Cl)c1Cl | – | inactive
C=C(Nc1ccc(OCC)cc1)Nc1ccc(OCC)cc1 | – | inactive
CCCCC[C@H](O)/C=C/[C@@H]1[C@@H](C/C=C\CCCC(=O)O)[C@@H](O)C[C@H]1O | -14% | –
CCCCCC[C@@H](O)C/C=C\CCCCCCCC(=O)O | 6.65% | –
C=CC(N)CCC(=O)O (stereo not drawn) | 1.28% | –
Cc1ccccc1CNc1ncnc2c1ncn2C1OC(CO)C(O)C1O (stereo not drawn) | -3.26% | –
CC(=O)[C@]1(O)Cc2c(O)c3c(c(O)c2[C@@H](O[C@H]2C[C@H](N)[C@H](O)[C@H](C)O2)C1)C(=O)c1c(O)cccc1C3=O | – | 7.08 µM (active)
Cc1[nH]cnc1CN1CCc2c(c3ccccc3n2C)C1=O | -4.09% | –
CCCCCCOc1ccccc1C(N)=O | -2.47% | –
O=C(O)/C=C/C(O)c1ccc(Cl)cc1 (stereo not drawn) | 1.41% | –
O=C1CN(/N=C/c2ccc(-c3ccc([N+](=O)[O-])cc3)o2)C(=O)N1 | 2.44% | –
C=CCN1C(=O)C(CC(C)C)NC1=S (stereo not drawn) | 1.24% | –
N=c1ccn2c(n1)O[C@H]1[C@H](O)[C@@H](CO)O[C@H]12 | -2.85% | –
CC1OC1P(=O)(O)O (stereo not drawn) | -6.97% | –
CC1(C)C[C@@H]1C(=O)N/C(=C\CCCCSC[C@H](N)C(=O)O)C(=O)O | 6.49% | –
O=C(O)[C@H](O)[C@@H](O)[C@H](O)[C@H](O)CO | -0.643% | –

System: TAB165
Assay: as above
Settings: P. falciparum in erythrocytes, SYBR Green DNA, 72 h; series mostly up to 28.7 µM; activity, negative = inhibition: at the top concentration
Procedure, shortened: as §1

SMILES | activity, negative = inhibition | Potency
C#C[C@]1(O)CC[C@H]2[C@@H]3CCc4cc(O)ccc4[C@H]3CC[C@@]21C | -2.61% | –
O=C(O)COc1ccc(C(=O)c2cccs2)c(Cl)c1Cl | – | inactive
C=C(Nc1ccc(OCC)cc1)Nc1ccc(OCC)cc1 | – | inactive
CCCCC[C@H](O)/C=C/[C@@H]1[C@@H](C/C=C\CCCC(=O)O)[C@@H](O)C[C@H]1O | -17.9% | –
CCCCCC[C@@H](O)C/C=C\CCCCCCCC(=O)O | 10.9% | –
CN1[C@@H](CC(=O)c2ccccc2)CCC[C@H]1C[C@H](O)c1ccccc1 | – | 14.1 µM (active)
C=CC(N)CCC(=O)O (stereo not drawn) | 9.86% | –
Cc1ccccc1CNc1ncnc2c1ncn2C1OC(CO)C(O)C1O (stereo not drawn) | 5.18% | –
CC(=O)[C@]1(O)Cc2c(O)c3c(c(O)c2[C@@H](O[C@H]2C[C@H](N)[C@H](O)[C@H](C)O2)C1)C(=O)c1c(O)cccc1C3=O | – | 5.01 µM (active)
Cc1[nH]cnc1CN1CCc2c(c3ccccc3n2C)C1=O | -0.199% | –
CCCCCCOc1ccccc1C(N)=O | -8.66% | –
O=C(O)/C=C/C(O)c1ccc(Cl)cc1 (stereo not drawn) | 4.74% | –
O=C1CN(/N=C/c2ccc(-c3ccc([N+](=O)[O-])cc3)o2)C(=O)N1 | -6.7% | –
C=CCN1C(=O)C(CC(C)C)NC1=S (stereo not drawn) | – | inactive
N=c1ccn2c(n1)O[C@H]1[C@H](O)[C@@H](CO)O[C@H]12 | 2.6% | –
CC1OC1P(=O)(O)O (stereo not drawn) | 2.1% | –
CC1(C)C[C@@H]1C(=O)N/C(=C\CCCCSC[C@H](N)C(=O)O)C(=O)O | 21.9% | –
O=C(O)[C@H](O)[C@@H](O)[C@H](O)[C@H](O)CO | 2.06% | –
COC(=O)C1=C(C)NC(C)=C(C(=O)OCC(C)C)C1c1ccccc1[N+](=O)[O-] (stereo not drawn) | – | 10 µM (active)

System: W2
Assay: as above
Settings: P. falciparum in erythrocytes, SYBR Green DNA, 72 h; series mostly up to 28.7 µM; activity, negative = inhibition: at the top concentration
Procedure, shortened: as §1

SMILES | activity, negative = inhibition | Potency
C#C[C@]1(O)CC[C@H]2[C@@H]3CCc4cc(O)ccc4[C@H]3CC[C@@]21C | 3.67% | –
O=C(O)COc1ccc(C(=O)c2cccs2)c(Cl)c1Cl | – | inactive
C[S+](CC[C@H](N)C(=O)O)C[C@H]1O[C@@H](n2cnc3c(N)ncnc32)[C@H](O)[C@@H]1O (stereo partly drawn) | -3.61% | –
COc1cc(/C=C/C(=O)CC(=O)/C=C/c2ccc(O)c(OC)c2)ccc1O | – | 6.75 µM (active)
NC(=O)C(c1ccccc1)(c1ccccc1)[C@@H]1CCN(CCc2ccc3c(c2)CCO3)C1 | – | 1.69 µM (active)
CCCCC[C@H](O)/C=C/[C@@H]1[C@@H](C/C=C\CCCC(=O)O)[C@@H](O)C[C@H]1O | -8.94% | –
CCCCCC[C@@H](O)C/C=C\CCCCCCCC(=O)O | -0.966% | –
CN1[C@@H](CC(=O)c2ccccc2)CCC[C@H]1C[C@H](O)c1ccccc1 | – | 5.36 µM (active)
C=CC(N)CCC(=O)O (stereo not drawn) | 8.01% | –
Cc1ccccc1CNc1ncnc2c1ncn2C1OC(CO)C(O)C1O (stereo not drawn) | -3.78% | –
CC(=O)[C@]1(O)Cc2c(O)c3c(c(O)c2[C@@H](O[C@H]2C[C@H](N)[C@H](O)[C@H](C)O2)C1)C(=O)c1c(O)cccc1C3=O | – | 4.26 µM (active)
Cc1[nH]cnc1CN1CCc2c(c3ccccc3n2C)C1=O | -19.5% | –
CCCCCCOc1ccccc1C(N)=O | 2.24% | –
Oc1c(Br)cc(Br)c2cccnc12 | 0.238% | –
O=C(O)/C=C/C(O)c1ccc(Cl)cc1 (stereo not drawn) | -5.57% | –
O=C1CN(/N=C/c2ccc(-c3ccc([N+](=O)[O-])cc3)o2)C(=O)N1 | -14.9% | –
C=CCN1C(=O)C(CC(C)C)NC1=S (stereo not drawn) | – | inactive
N=c1ccn2c(n1)O[C@H]1[C@H](O)[C@@H](CO)O[C@H]12 | -7.55% | –
CC1OC1P(=O)(O)O (stereo not drawn) | -16.1% | –
CC1(C)C[C@@H]1C(=O)N/C(=C\CCCCSC[C@H](N)C(=O)O)C(=O)O | 10.7% | –
O=C(O)c1cc(O)c(O)c(O)c1 | – | 5.36 µM (active)
O=C(O)[C@H](O)[C@@H](O)[C@H](O)[C@H](O)CO | 1.18% | –
COC(=O)C1=C(C)NC(C)=C(C(=O)OCC(C)C)C1c1ccccc1[N+](=O)[O-] (stereo not drawn) | – | 6.01 µM (active)
